Unmarked numbers belong to inactive results. Records with an inconclusive call do not appear. Active and inactive are the calls of the source. Unless noted, calls come from the whole dose curve; as a rule, active = well fitted curve in the direction sought with a large enough effect; inconclusive = small, poorly fitted or top-dose-only effect, or another doubt; inactive = no such curve, though single readings can be large; an effect the other way counts as inactive or inconclusive.

Potency, outcome and activation data for four compounds are collected here from PubChem BioAssay (NCATS).

The target in assay [1] is Cytochrome P450 1A2 (Homo sapiens) (UniProt P05177). Kind of assay: p450-cyp1a2 (AID 410; calls by dose curve; note: potency is the fitted concentration of half-maximal effect). The method, boiled down: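 Inhibition was calculated relative to 57 uM furafylline (full inhibition). The reaction used human CYP1A2 at 20nM with Luciferin-ME at its Km, 100uM, driven by an NADPH-regenerating system for 60 min at room temperature.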
Sequence of Cytochrome P450 1A2 (Homo sapiens) (P05177 whole entry, looked up): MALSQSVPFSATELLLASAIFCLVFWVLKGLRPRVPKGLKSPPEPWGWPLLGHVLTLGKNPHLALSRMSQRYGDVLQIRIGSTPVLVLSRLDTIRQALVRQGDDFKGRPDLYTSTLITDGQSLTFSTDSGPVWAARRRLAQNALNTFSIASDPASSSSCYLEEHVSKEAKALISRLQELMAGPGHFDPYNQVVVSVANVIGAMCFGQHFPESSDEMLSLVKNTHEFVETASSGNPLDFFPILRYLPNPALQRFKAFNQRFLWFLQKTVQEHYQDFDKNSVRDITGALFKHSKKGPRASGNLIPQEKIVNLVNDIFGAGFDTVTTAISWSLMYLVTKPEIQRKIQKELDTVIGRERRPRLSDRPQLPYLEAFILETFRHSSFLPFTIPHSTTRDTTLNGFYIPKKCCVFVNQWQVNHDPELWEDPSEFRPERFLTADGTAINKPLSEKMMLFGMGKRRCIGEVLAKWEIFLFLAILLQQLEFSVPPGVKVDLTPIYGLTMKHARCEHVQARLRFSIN
The target of assay [2] is Glucocorticoid receptor (Homo sapiens) (UniProt P04150). Description: GR-GFP Redistribution (AID 450;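 active = compounds whose dose series gives a full or clear partial fitted curve of increased nuclear translocation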; note: potency is the fitted concentration of half-maximal effect). As to conditions: U2OS GR-GFP nuclear translocation, laser cytometry, 2 h.
Sequence of Glucocorticoid receptor (Homo sapiens) (P04150 whole entry, looked up): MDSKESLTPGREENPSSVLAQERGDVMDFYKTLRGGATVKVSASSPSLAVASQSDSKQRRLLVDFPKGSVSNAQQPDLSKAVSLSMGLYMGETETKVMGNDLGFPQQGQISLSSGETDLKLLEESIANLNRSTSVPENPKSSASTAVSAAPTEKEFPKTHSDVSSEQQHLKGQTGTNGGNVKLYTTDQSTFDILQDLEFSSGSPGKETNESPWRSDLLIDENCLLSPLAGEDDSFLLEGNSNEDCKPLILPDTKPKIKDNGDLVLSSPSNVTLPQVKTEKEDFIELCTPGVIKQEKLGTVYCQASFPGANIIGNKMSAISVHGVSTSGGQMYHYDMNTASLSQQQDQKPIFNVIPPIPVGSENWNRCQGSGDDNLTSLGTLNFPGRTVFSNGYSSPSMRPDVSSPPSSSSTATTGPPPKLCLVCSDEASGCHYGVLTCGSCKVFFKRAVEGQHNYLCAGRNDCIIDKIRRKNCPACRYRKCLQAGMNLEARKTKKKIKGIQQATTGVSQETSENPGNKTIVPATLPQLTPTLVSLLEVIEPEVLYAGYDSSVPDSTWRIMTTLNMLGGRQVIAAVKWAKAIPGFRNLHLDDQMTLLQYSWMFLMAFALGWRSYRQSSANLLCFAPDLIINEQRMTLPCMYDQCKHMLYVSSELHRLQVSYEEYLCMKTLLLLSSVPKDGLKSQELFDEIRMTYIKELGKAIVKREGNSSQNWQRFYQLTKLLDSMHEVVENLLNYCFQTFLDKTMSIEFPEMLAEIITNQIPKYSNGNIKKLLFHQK
Assay [3] has the same target. Description: GR-EFC Redistribution (AID 451; calls by dose curve; note: potency is the fitted concentration of half-maximal effect). Particulars: CHO-K1 GR-EFC translocation, beta-gal luminescence, 2 h. The method, boiled down:
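CHO-K1 cells stably expressing nuclear-localized β-gal enzyme acceptor and GR fused C-terminally to the enzyme donor fragment; ligand-driven nuclear translocation restores β-gal by complementation. Compounds titrated up to 46 uM final, 2 h at 37 °C; luminescence read.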

Assay [4] deals with Mitogen-activated protein kinase 10 (Mus musculus) (UniProt Q61831). Description: JNK3 AlphaScreen Assay (AID 530; active = well fitted curve in either direction with a large enough effect, not every such curve was filed as active;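 note: kinase came from lysate of stimulated human HepG2 cells; signal reports phosphorylation of biotinylated GST-cJun 1-79 at Ser73 with 10 µM ATP; series mostly up to about 57 µM; % is set by controls: 0 for no effect and ±100 for the full control effect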). The method, boiled down: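 JNK3 came from HepG2 lysates pre-activated with IL-1beta and TNF-alpha and phosphorylated biotinylated GST-cJun (1-79) at 10 uM ATP, pH 7.6, room temperature. Compounds were titrated. AlphaScreen signal used anti-phospho-cJun (Ser73) antibody.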

Assay [5] concerns the target 3',5'-cyclic-AMP phosphodiesterase 4B (Homo sapiens) (UniProt Q07343). Kind of assay: qHTS Assay for Inhibitors of PDE-IV (AID 607; active = well fitted activation curve with a large enough effect in the main read-out, with a control signal flat, not every such curve was filed as active; note: % of control where 0% means no effect). The method, boiled down: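 HEK293 ACTOne cells with CNG channel (1000/well), endogenous PDE4; membrane potential dye, compounds up to 22.9 uM final. Fluorescence Ex 535/Em 590; RO 20-1724 (100 uM final) as reference.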
In assay [6] the target is Cytochrome P450 2D6 (Homo sapiens) (UniProt P10635). Description: qHTS Assay for Inhibitors and Substrates of Cytochrome P450 2D6 (AID 891). Note: potency is the fitted concentration of half-maximal effect; nearly all actives have a fitted effect of over 60% in size. The essentials: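 Human CYP2D6 (5 nM) with 30 uM Luciferin-ME EGE (at Km) in 100 mM KPO4, compound preincubated 10 min, then NADPH regeneration system for 60 min at room temperature. Luciferin read by luminescence; normalized to 1.43 uM quinidine.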
In general terms: Quantitative high-throughput screening tests each substance at several concentrations.

Assay [7] has as its target Ubiquitin carboxyl-terminal hydrolase 1 (Homo sapiens) (UniProt O94782). Description: Inhibitors of USP1/UAF1: Pilot qHTS (AID 504865).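 Note: rhodamine fluorescence freed from ubiquitin-rhodamine substrate followed over time; top concentration of the series differs between compounds; % is set by controls: 0 for no effect and ±100 for the full control effect; nearly all actives have a fitted effect of over 35% in size.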 The method, boiled down: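 Kinetic fluorescence assay: 1nM USP1/UAF1, 15 min compound preincubation, then 150nM Ub-Rho; 480/540 nm.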
In assay [8] the target is DNA dC->dU-editing enzyme APOBEC-3G (Homo sapiens) (UniProt Q9HC16). Description: qHTS for inhibitors of Vif-A3G interactions: Validation (AID 588379). Note: 0% is about no effect. The essentials:
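HeLa cells stably expressing Vif and A3G-eYFP, 700 cells/well, incubated overnight at 37 deg C, then exposed to compound overnight at 37 deg C. Inhibition of Vif-mediated degradation read as increased yellow fluorescence (Ex 488/Em 500-530) by laser-scanning cytometry.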

For assay [9], the system named is Zika virus NS2B-NS3 protease. Kind of assay: Primary screen GU AMC qHTS for Zika virus inhibitors (AID 1347154).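 Note: 0% = no-inhibitor control and -100% = no-enzyme control; nearly all actives have a fitted effect of over 70% in size.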 The essentials: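 Unlinked Zika NS2B hydrophilic domain/NS3 protease domain noncovalent complex (25 nM final) in 10 mM Tris-HCl pH 8.0, 0.01% Tween 20, with AMC peptide substrate. Fluorescence (ex 340, em 450 nm) change over 15 min, room temperature; percent inhibition fitted to 4-parameter Hill equation.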

For assay [10], the target named is Rap guanine nucleotide exchange factor 3 (Homo sapiens) (UniProt O95398). Description: Confirmatory qHTS for antagonist of cAMP-regulated guanine nucleotide exchange factor 3 (EPAC1) (AID 1645880).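 Note: plate controls were DMSO only for no effect and full effect of the ATA control for full effect; nearly all actives have a fitted effect of over 55% in size.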 The essentials:
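Nucleotide exchange uses 100 nM EPAC1, 250 nM RAP1B-BODIPY-GDP and 50 uM GDP, with compounds in a concentration-titration series. After 5 min at room temperature, fluorescence (480 nm ex/540 nm em) is read every 5 min for 30 min. Data are normalized to control ATA and DMSO.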

Assay [11] shares this target. Kind of assay: Confirmatory qHTS for agonist of cAMP-regulated guanine nucleotide exchange factor 3 (EPAC1) (AID 1645881).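 Note: EPAC1 catalysed release of BODIPY-GDP from Rap1B seen as fluorescence loss; 100% = effect of cAMP agonist control; nearly all actives have a fitted effect of over 75% in size.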
The target in assay [12] is Rap guanine nucleotide exchange factor 4 (Homo sapiens) (UniProt Q8WZA2). Kind of assay: Confirmatory qHTS for agonist of cAMP-regulated guanine nucleotide exchange factor 4 (EPAC2) (AID 1645884).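 Note: nucleotide exchange releases bodipy-GDP from Rap1 and this lowers its fluorescence; % is set by controls: 0 for no effect and ±100 for the full control effect; nearly all actives have a fitted effect of over 65% in size.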
Sequence of Rap guanine nucleotide exchange factor 4 (Homo sapiens) (Q8WZA2 whole entry, looked up): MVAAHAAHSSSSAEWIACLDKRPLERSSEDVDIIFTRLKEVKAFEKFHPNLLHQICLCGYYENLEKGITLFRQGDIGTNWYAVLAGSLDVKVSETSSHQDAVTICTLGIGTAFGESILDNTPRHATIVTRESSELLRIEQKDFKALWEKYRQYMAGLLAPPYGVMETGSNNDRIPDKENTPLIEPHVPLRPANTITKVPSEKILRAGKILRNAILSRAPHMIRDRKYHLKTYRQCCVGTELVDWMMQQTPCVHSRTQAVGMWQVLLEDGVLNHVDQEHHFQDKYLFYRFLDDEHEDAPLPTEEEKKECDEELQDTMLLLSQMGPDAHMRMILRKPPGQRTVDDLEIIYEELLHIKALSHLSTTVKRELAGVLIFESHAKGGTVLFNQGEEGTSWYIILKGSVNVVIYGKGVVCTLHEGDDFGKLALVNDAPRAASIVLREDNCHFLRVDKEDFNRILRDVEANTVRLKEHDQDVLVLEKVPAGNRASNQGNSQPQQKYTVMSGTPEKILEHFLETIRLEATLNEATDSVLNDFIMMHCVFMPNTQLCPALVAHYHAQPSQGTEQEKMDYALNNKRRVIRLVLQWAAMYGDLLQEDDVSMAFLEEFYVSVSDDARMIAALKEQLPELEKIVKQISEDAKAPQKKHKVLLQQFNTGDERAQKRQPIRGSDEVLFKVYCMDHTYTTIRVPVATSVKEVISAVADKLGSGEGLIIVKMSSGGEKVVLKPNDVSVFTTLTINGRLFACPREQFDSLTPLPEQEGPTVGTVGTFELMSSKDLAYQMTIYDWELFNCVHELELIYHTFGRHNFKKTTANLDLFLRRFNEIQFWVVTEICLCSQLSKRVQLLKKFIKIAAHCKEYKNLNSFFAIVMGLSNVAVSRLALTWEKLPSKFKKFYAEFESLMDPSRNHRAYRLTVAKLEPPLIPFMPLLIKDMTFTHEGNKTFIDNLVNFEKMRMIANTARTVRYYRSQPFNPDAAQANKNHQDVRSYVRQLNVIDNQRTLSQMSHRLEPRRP
For assay [13] the target is unchanged. Description: Confirmatory qHTS for antagonist of cAMP-regulated guanine nucleotide exchange factor 4 (EPAC2) (AID 1645885). Note: potency is the fitted concentration of half-maximal effect; nearly all actives have a fitted effect of over 25% in size.
The nature of assay [14]: qHTS for differential inhibitors of proliferation of Plasmodium falciparum line 7G8 (AID 1815).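 Note: parasite growth measured after three days of incubation; plate controls were vehicle wells for no effect and reference inhibitor wells for full effect.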
Assay [15] in a line: qHTS for differential inhibitors of proliferation of Plasmodium falciparum line GB4 (AID 1816).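 Note: parasite growth measured after 72 h incubation; 0% = vehicle DMSO and -100% = reference inhibitor.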 As to conditions: Potency: Plasmodium falciparum GB4 proliferation inhibition.
Assay [16] can be described thus: qHTS for differential inhibitors of proliferation of Plasmodium falciparum line 3D7 (AID 1876).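 Note: parasite growth measured after three days of culture; 0% = vehicle wells and -100% = reference inhibitor wells.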
The nature of assay [17]: qHTS for differential inhibitors of proliferation of Plasmodium falciparum line Dd2 (AID 1882).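 Note: series mostly up to about 29 µM; compound exposure of 72 h on infected erythrocytes; plate controls were DMSO vehicle for no effect and 0.29 µM artemisinin for full effect; nearly all actives have a fitted effect of over 65% in size.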 Particulars: Potency: Plasmodium falciparum Dd2 proliferation inhibition. The method, boiled down: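 SYBR Green I DNA fluorescence read-out, ex 485/em 535 nm. Signals were normalized to 0.29 uM artemisinin and DMSO wells, then corrected using vehicle-only plates flanking each stack. Parasite growth ran 72 h in erythrocytes before lysis.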

Assay [18] is described as follows: qHTS for differential inhibitors of proliferation of Plasmodium falciparum line W2 (AID 1883).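 Note: parasites grown with compound for 72 h before lysis and staining; 0% = vehicle wells and -100% = control inhibitor wells.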 Particulars: Potency: Plasmodium falciparum W2 proliferation inhibition.
Assay [19] in a line: qHTS for differential inhibitors of proliferation of Plasmodium falciparum line HB3 (AID 1886).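 Note: parasites grown with compound for 72 h before SYBR Green readout; plate controls were vehicle for no effect and reference inhibitor for full effect.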 Particulars: Potency: Plasmodium falciparum HB3 proliferation inhibition.
For assay [20], the target named is ATP-dependent DNA helicase Q1 (Homo sapiens) (UniProt P46063). Kind of assay: qHTS Validation Assay for Inhibitors of RecQ-Like Dna Helicase 1 (RECQ1) (AID 2353).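 Note: plate controls were DMSO vehicle for no effect and enzyme-free control for full effect.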 The essentials:
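50 nM RECQ1T1 preincubated 15 min with compound in Tris pH 8.0 buffer with MgCl2, DTT, Tween-20 and 2.5 ug/ml poly(dI-dC); started with 200 nM TAMRA/BHQ-2 forked duplex and 2 mM ATP. Unwinding read as fluorescence (525/598 nm), two reads 2 h apart.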

Assay [21] can be described thus: Quantitative high throughput screen for delayed death inhibitors of the malarial parasite plastid, 96 hour incubation (AID 488745).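 Note: luciferase-expressing P. falciparum in erythrocytes at 2% hematocrit and 0.1% parasitemia; series mostly up to about 29 µM; % is set by controls: 0 for no effect and ±100 for the full control effect; nearly all actives have a fitted effect of over 70% in size.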 The method, boiled down:
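Growth of reporter-bearing P. falciparum in red cells is measured after 96 h with compound, covering two erythrocytic cycles. Luminescence from the integrated luciferase serves as the growth signal.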

Assay [22] is described as follows: Quantitative high throughput screen for delayed death inhibitors of the malarial parasite plastid, 48 hour incubation (AID 488752). Note: % is set by controls: 0 for no effect and ±100 for the full control effect; nearly all actives have a fitted effect of over 65% in size. The method, boiled down: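 One parasite generation (48 h, 37 C, 5% CO2) of luciferase-reporter P. falciparum in erythrocytes is run with test compound; decreased luminescence indicates inhibited growth.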
Assay [23] concerns the target M-phase phosphoprotein 8 (Homo sapiens) (UniProt Q99549). Description: qHTS Validation Assay for Inhibitors for MPP8 Chromodomain Interactions with Methylated Histone Tails (AID 488949).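 Note: AlphaScreen signal from MPP8 chromodomain bound to biotinylated H3K9me3 peptide; top concentration of the series differs between compounds; % is set by controls: 0 for no effect and ±100 for the full control effect; nearly all actives have a fitted effect of over 55% in size.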 The method, boiled down: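 Disruption of the preformed MPP8–trimethyl-H3K9 peptide complex (both 50 nM, 30 min, RT) is measured after 30 min compound exposure, using AlphaScreen proximity beads; aurintricarboxylic acid titration serves as plate control.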

The target in assay [24] is Transient receptor potential cation channel subfamily V member 1 (Homo sapiens) (UniProt Q8NER1). Description: HTS Assay for Compounds that Act as Enhancers of the Vanilloid Receptor 1 (AID 488979). Note: 0% is about no effect. The essentials: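 TRPV1-expressing cells loaded with Fluo-8 calcium dye; compounds added and calcium influx read kinetically for 3 min (agonist phase), then capsaicin at EC20 added and read 2 min more for enhancement. Fluorescence ex 480/em 520 nm.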
Sequence of Transient receptor potential cation channel subfamily V member 1 (Homo sapiens) (Q8NER1 whole entry, looked up): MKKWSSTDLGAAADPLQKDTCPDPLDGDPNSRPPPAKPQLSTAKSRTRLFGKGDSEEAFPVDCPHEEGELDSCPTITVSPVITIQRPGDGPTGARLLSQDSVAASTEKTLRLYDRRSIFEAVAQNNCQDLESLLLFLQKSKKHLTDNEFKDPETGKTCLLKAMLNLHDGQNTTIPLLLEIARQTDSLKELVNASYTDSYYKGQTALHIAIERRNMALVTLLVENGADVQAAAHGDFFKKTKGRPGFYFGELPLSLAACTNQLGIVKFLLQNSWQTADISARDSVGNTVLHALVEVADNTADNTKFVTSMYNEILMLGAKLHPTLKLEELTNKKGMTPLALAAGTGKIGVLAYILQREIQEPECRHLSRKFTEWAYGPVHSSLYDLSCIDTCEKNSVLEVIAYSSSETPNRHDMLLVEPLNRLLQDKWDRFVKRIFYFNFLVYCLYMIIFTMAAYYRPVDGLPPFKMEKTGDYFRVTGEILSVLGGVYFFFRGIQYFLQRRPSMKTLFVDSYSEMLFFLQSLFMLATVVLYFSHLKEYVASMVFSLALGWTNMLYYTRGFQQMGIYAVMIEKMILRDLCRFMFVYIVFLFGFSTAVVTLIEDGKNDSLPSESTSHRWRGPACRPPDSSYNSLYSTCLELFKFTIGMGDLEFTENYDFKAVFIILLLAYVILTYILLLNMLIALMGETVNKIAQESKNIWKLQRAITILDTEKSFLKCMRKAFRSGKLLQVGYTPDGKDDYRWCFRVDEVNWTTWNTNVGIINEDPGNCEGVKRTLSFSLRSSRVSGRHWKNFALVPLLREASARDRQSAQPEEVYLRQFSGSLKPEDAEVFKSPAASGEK

The target of assay [25] is Thyrotropin receptor (Homo sapiens) (UniProt P16473). Kind of assay: qHTS Assay for Antagonists of the Thyroid Stimulating Hormone Receptor (AID 488980). Note: series mostly up to about 58 µM; 0% is about no effect. The essentials:
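Cells expressing human TSHR (HEK293) are dispensed in HBSS/HEPES containing 70 uM RO 20-1724, compound is added, then TSH at EC80 (4 nM final). Antibody in lysis buffer follows, 30 minutes at room temperature before HTRF detection.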

Assay [26] has as its target Thyrotropin-releasing hormone receptor (Homo sapiens) (UniProt P34981). Description: qHTS for Small Molecule Agonists and Allosteric Enhancers of Human TRH Receptor: Validation Screen for Agonists (AID 493127;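 active = calcium activation more than 3 SD above the typical response in the agonist read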;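 note: intracellular calcium rise by fluo-8 fluorescence before TRH EC20 addition; 0% is about no effect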). As to conditions: TRH receptor agonist cell assay; at 2 µM; hits give high values. The essentials: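 Gq-coupled calcium mobilization in TRHR cells after compound addition, monitored kinetically with fluo-8 dye on an FDSS reader.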

Assay [27] addresses Galactokinase (Homo sapiens) (UniProt P51570). Description: qHTS Validation Assay for Inhibitors of Human Galactokinase (GALK) (AID 493189). Note: 0% is about no effect. The essentials: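 Compounds were pin-transferred into ATP buffer, then GALK-galactose mix was added (final 5 nM enzyme, 100 uM galactose, 35 uM ATP). After 1 h at room temperature, remaining ATP was measured luminescently.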
Assay [28] in a line: Validation screen for small molecules that induce DNA re-replication in SW480 colon adenocarcinoma cells (AID 504364). Note: 0% is about no effect. The essentials:
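Cells are treated 48 hr with test compound, stained 40 min with Hoechst at 37 C, and scanned for nuclear fluorescence; compounds inducing re-replication increase nuclei with elevated intensity.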

Sequence of DNA dC->dU-editing enzyme APOBEC-3G (Homo sapiens) (Q9HC16 whole entry, looked up): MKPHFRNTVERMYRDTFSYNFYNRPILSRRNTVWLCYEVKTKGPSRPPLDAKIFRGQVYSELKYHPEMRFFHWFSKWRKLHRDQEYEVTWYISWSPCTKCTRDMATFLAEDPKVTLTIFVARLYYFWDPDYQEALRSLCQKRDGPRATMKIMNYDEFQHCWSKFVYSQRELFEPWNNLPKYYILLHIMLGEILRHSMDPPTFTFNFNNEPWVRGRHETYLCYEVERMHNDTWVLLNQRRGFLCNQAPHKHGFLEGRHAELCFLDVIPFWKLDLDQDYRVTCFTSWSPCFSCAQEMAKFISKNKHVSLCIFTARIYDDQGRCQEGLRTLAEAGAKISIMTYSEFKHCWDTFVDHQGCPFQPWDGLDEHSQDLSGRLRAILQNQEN
Sequence of 3',5'-cyclic-AMP phosphodiesterase 4B (Homo sapiens) (Q07343 whole entry, looked up): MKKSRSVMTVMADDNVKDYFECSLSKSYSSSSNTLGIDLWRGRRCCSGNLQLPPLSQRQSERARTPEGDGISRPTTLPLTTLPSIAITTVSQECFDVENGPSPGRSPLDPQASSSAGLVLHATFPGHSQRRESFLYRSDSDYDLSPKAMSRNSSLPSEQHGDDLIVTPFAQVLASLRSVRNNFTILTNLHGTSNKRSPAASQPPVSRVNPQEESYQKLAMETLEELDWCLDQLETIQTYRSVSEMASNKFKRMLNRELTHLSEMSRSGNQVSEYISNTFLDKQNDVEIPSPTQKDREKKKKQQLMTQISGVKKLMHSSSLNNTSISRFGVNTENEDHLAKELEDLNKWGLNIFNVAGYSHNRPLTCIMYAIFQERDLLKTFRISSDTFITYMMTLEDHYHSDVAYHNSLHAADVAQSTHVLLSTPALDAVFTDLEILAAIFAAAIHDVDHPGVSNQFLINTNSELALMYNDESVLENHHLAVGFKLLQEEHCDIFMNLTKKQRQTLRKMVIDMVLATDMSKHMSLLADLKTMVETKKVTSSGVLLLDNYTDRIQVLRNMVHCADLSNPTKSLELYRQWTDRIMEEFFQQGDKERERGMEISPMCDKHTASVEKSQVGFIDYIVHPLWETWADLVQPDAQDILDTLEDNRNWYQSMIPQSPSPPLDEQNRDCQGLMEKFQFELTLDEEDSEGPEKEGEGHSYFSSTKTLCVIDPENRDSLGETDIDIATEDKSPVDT
Sequence of Ubiquitin carboxyl-terminal hydrolase 1 (Homo sapiens) (O94782 whole entry, looked up): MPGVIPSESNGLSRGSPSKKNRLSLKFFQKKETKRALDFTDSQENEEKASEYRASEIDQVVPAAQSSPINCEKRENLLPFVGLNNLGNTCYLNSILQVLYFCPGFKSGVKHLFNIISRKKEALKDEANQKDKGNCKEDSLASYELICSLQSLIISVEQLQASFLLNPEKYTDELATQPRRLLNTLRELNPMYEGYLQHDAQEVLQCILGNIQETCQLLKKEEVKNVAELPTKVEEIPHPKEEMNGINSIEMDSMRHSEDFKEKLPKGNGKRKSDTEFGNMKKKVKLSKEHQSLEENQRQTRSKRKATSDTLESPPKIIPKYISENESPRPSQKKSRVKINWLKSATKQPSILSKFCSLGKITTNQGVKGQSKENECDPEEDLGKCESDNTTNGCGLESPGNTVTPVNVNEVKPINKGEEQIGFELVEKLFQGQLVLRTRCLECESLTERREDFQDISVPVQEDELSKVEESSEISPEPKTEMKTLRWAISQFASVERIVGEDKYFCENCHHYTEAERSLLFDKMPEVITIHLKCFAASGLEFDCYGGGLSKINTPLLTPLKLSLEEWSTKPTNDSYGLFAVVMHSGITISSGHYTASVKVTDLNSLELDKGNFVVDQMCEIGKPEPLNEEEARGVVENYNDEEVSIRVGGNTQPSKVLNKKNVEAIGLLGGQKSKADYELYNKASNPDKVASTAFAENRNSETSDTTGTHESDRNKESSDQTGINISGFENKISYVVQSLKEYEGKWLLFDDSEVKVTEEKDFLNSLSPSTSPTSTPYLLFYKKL

With `N[C@H](C(=O)O)[C@H](OCc1ccccc1)C(=O)O`, the Potency in [1] was 31.6 µM (active); in assay [2], above 46 µM; in assay [3], above 46 µM; in assay [6], 7.94 µM (active). The Potency result in assay [4], in assay [5], in [7], in [8] and in assay [9] was “inactive” each time.

In the case of `CC[C@]1(c2ncc[nH]2)Cc2ccccc2O1`, the Potency result in assay [1], in assay [4], in assay [5], in assay [8], in assay [9] and in [10] was “inactive” in each case. In addition, the results for the Potency in assay [2], in [3] and in [13] were above 46 µM, above 46 µM and 44.1 µM (active), respectively. In addition, the result in assay [11] and in [12] was inactive.

`CCCCCCCCCCCCC/C=C/[C@@H](O)[C@@H](N)CO`: the Potency result in assay [14], in [15], in assay [16], in assay [17], in [18] and in assay [19] was “inactive” throughout. Also, the Potency entry in assay [20], in assay [21], in assay [22], in assay [23] and in assay [9] was “inactive” each time. Moreover, the outcome in [24], in assay [25], in assay [27] and in assay [28] was inactive. Also, the activation in assay [26] was 0.312%.

`OC[C@@H]1O[C@@H](n2cnc3c(NC4CCCC4)ncnc32)[C@H](O)[C@H]1O`: the Potency entry in assay [1], in assay [4], in assay [5], in [7], in [8] and in [9] was “inactive” throughout. For the same compound, the Potency in assay [2] and in [3] was above 46 µM throughout.
